In the library only some 1.1% were active in any assay of this set; here they are far more common.
AmpC inh no detg – AmpC beta-lactamase inhibition without detergent; P00811; AmpC nitrocefin hydrolysis, absorbance 480 nm, 0.0001% Triton; Potency, µM (doses to about 57.1 µM), inactives show at the highest dose activity change, negative = inhibition, usual class: inhibitors; hit rate 0.52% among 330,000;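 note: plate controls were no compound for no effect and no enzyme for full effect; nearly all actives have a fitted effect of over 20% in size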
Target sequence (P00811 whole entry, looked up): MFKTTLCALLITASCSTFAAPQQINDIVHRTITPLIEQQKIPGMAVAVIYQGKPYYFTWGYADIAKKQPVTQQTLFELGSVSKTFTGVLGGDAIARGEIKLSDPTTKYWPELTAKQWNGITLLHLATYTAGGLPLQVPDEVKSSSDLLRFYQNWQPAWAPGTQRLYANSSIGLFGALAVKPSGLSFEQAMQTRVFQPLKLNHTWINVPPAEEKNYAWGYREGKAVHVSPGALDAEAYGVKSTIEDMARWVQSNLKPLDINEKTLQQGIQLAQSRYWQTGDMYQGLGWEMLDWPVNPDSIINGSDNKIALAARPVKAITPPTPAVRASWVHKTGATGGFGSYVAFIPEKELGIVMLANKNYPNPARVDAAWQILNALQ
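20 mM phosphate pH 7.0 + 0.01% (detergent screen) or 0.0001% Triton X-100; 5.3 nM AmpC reagent; cpd preinc 15 min RT; nitrocefin (800 uM stock) to start; A480 q20 s × 4 min; Activity was normalised to no-enzyme and no-compound control wells.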
AmpC detergent – blocks E. coli AmpC beta-lactamase in detergent assay | P00811 | AmpC hydrolysis of nitrocefin, absorbance 480 nm, 0.01% Triton | Potency, µM (series often up to 114 µM), for the others: top-dose activity change, negative = inhibition, usual class: inhibitors | hit rate 0.041% among 370,000;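 note: 0% = no-compound wells and -100% = no-enzyme wells; nearly all actives have a fitted effect of over 25% in size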
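20 mM phosphate pH 7.0 + 0.01% (detergent screen) or 0.0001% Triton X-100; 5.3 nM AmpC reagent; cpd preinc 15 min RT; nitrocefin (800 uM stock) to start; A480 q20 s × 4 min; Activity was normalised to no-enzyme and no-compound control wells.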
VACV mCherry inh – vaccinia inhibition (mCherry reporter); Vaccinia virus mCherry reporter infection, fluorescence; hit rate 0.63% among 310,000; Potency, µM (highest dose often 36.5 µM), without a hit: top-dose activity change, negative = inhibition, most hits filed as inhibitors; calls by dose curve; tested in A549 cells; note: nearly all actives have a fitted effect of over 35% in size
VACV Venus inh – inhibitors of vaccinia virus (Venus reporter) | Vaccinia virus Venus reporter expression, fluorescence | Potency, µM (doses to about 36.5 µM), inactives show at the highest dose activity change, negative = inhibition, actives largely listed as inhibitors | hit rate 0.46% among 330,000 | AID 720580; calls by dose curve; tested in A549 cells; note: nearly all actives have a fitted effect of over 30% in size
Starred values were filed as active, the others as inactive; i = inactive; ? = inconclusive; · = not tested or not shown; + = active, no number; [ ] = another dose, or the depositor's remark. Unless noted, calls come from the whole dose curve; as a rule, active = well fitted curve in the direction sought with a large enough effect; inconclusive = small, poorly fitted or top-dose-only effect, or another doubt; inactive = no such curve, though single readings can be large; an effect the other way counts as inactive or inconclusive. Unless noted, % is set by controls: 0 for no effect and ±100 for the full control effect; potency is the fitted concentration of half-maximal effect.

SMILES | AmpC inh no detg | AmpC detergent | VACV mCherry inh | VACV Venus inh
COc1ccc(C(=O)NC(c2ccc(Cl)cc2)c2cc(Cl)c3cccnc3c2O)cc1 (stereo not drawn) | · | -7% | 10µM* | ?
CC(=O)N1CCC[C@H]1C(=O)NCC1Cc2cc(C)cc(-c3ccc(Cl)cc3)c2O1 (stereo partly drawn) | · | · | -17% | -10%
NC(=S)N/N=C/c1ncc(C(F)(F)F)cc1Cl | -14% | -19% | 1.4µM* | -22%[7.34 µM]
CNC[C@H](CC1CCCCC1)NC[C@H](CO)NCC1(c2ccccc2)CC1 | 51% | -8% | -8% | -16%
O=[N+]([O-])/C(C(=C(Cl)Cl)N1CCN(Cc2ccccc2)CC1)=C1\NCCN1Cc1ccc(Cl)nc1 | 161% | -1% | 10µM* | ?
Cc1c(C(=O)NCC2COCCO2)cnn1-c1nccc(-c2cccs2)n1 (stereo not drawn) | · | · | -4% | -13%
O=C(COc1nsnc1N1CCOCC1)N/N=C/c1ccccc1O | -28% | -8% | 22µM* | ?
COc1ccc(N=C(N(C)C)P(=O)(N(C)C)N(C)C)cc1 | 28µM* | ? | -4% | 1%
CC(C)COCc1ccc(O)c2ncccc12 | -19% | 10% | 10µM* | ?
Cc1ccc(NC(=O)CSc2nnc(Cc3cccn3C)n2-c2ccc(F)cc2)cc1 | 57% | ? | · | ·
Cc1ccsc1C(=O)N(Cc1cc2cc3c(cc2nc1N1CCOCC1)CCC3)CC1CCCO1 (stereo not drawn) | · | · | -4% | 11%
C[C@H](C[C@H](O)[C@H]1OC1(C)C)C1=C2C[C@H](O)C3[C@@]4(C)CCC(=O)C(C)(C)C4CC[C@]3(C)[C@@]2(C)CC1 (stereo partly drawn) | 257% | · | -7% | ?
COc1cc(-c2ccc(C)cc2)cc2c1OCCN(C(=O)CCn1ccc(C)n1)C2 | · | · | -18% | -8%
CCSc1nc(-c2ccccc2)nc(C(Cl)Cl)n1 | -14% | -2% | ? | 10µM*
CC(C)(C)OC(=O)N1CCC(CC2CC(c3cccc(Br)c3)=NO2)(C(=O)NCC2CCCCC2)CC1 (stereo not drawn) | 20% | 1% | i | ?
CS(=O)(=O)c1ccc(CNC(=O)C2(C(F)(F)F)CC(CCCO)CCCO2)cc1 (stereo not drawn) | · | · | 11µM* | ?
Cc1nnc(N/N=C/c2cc([N+](=O)[O-])c(N3CCC(C)CC3)cc2N2CCC(C)CC2)n1N | 138% | -5% | · | ·
Cc1ccc(OCC(O)Cn2c(=N)n(Cc3ccccc3)c3ccccc32)cc1 (stereo not drawn) | 4% | -4% | 11µM* | 14µM*
COc1ccc(O)c(/C=N/NC(=O)c2cccc(N3CCCC3=O)c2)c1 | -16% | 6% | 2.5µM* | -16%
COCC(=O)Nc1cc(C(=O)N2CCN(c3ccc(Cl)cn3)CC2)c2c(c1)nc(C1CCC1)n2C | · | · | -1% | 5%
O=C(Cn1cc2c(n1)CCCC2)NC1CCCCCC1 | -59% | ? | -1% | 2%
COc1cc(/C=C2/SC(=S)N(CCC(=O)N3CCN(C)CC3)C2=O)cc(OC)c1OC | · | · | 10µM* | ?
COc1ccc(CC(N)c2csc(Nc3ncccn3)n2)cc1 (stereo not drawn) | · | · | 13µM* | ?
C=CC[C@H](CC(=O)N(CCO)Cc1ccccc1)C(=O)N[C@H](COC(=O)[C@@H](CC=C)CC(=O)OC(C)(C)C)Cc1c[nH]c2ccccc12 | 111% | · | ? | 11µM*
[Hg+][c]1ccccc1 | · | · | 2µM* | 2µM*
SMILES | AmpC inh no detg | AmpC detergent | VACV mCherry inh | VACV Venus inh
CCN(CC)c1ccc(NC(=O)COc2ccc(C#N)cc2)cc1S(=O)(=O)Nc1ccc(OC)cc1 | 5µM* | -1% | -12% | -2%
COCc1c(C(=O)N2CCC(c3ccccc3)CC2)cnn1-c1nccc(-c2cc(C)sc2C)n1 | · | · | 14µM* | ?
C/C(=N\NC(=O)C1CCCN(S(=O)(=O)c2ccccc2)C1)c1ccccn1 (stereo not drawn) | 3.2µM* | 1% | ? | ?
O=C(CC12CC3CC(CC(C3)C1)C2)N/N=C/c1ccc([N+](=O)[O-])o1 | -27% | ? | 11µM* | 28µM*
CN(C)C(=O)[C@@H]1C[C@@H](Sc2nc3ccccc3[nH]2)CN1Cc1ccnc2ccccc12 | · | · | -3% | 0%
Cc1nc(N)nc(N)c1-c1ccc(Cl)c(Cl)c1 | · | · | 1µM* | 1µM*
CCOC(=O)N1C(=O)[C@](c2ccc(Cl)cc2)(C(C)C)N1C(=O)OCC | 54% | -3% | 10µM* | ?
Cc1ccc(-n2nc3c(N4CCC(C(=O)NCCc5ccccc5C)CC4)nnc(C)c3c2C)cc1 | 67% | 2% | 10µM* | 13µM*
FC(F)(F)c1cc(CCN2CCNC[C@@H]2Cc2ccccc2)cc(C(F)(F)F)c1 | · | · | 13µM* | 11µM*
CC(=NNC(=S)N1CC2CCC(CC2)C1)c1cnccn1 | · | · | 16µM* | ?
COc1cc(OC)c(OC)cc1CN1CCCC(c2nc(C)ncc2-c2ccc(F)cc2)C1 (stereo not drawn) | · | · | -1% | -14%
CC(=O)C1CCC2C3CCC4=CC(=O)C=CC4(C)C3C(=O)CC12C (stereo not drawn) | · | · | i | -15%
CCN(CC)S(=O)(=O)c1ccc(O)c(NC(=O)c2ccc(N3CCOCC3)c([N+](=O)[O-])c2)c1 | 20µM* | 1% | -27% | -15%
CC(=O)c1ccc(C(=O)NCC2Cc3cccc(-c4ncccn4)c3O2)cc1 (stereo not drawn) | · | · | -10% | 5%
COc1ccc(N(C(=O)CCl)C(C(=O)NCCc2ccccc2)c2cccs2)cc1Cl (stereo not drawn) | 1% | -7% | ? | 10µM*
Fc1ccc(/C=C2\CCCC3=C2Nc2ncnn2C3c2ccc(F)cc2)cc1 (stereo not drawn) | 17% | -13% | ? | 18µM*
CN(C)CCCN(C(=O)c1ccc(S(=O)(=O)N2CCc3ccccc3C2)cc1)c1nc2ccc(F)cc2s1 | 197% | -6% | 13µM* | 16µM*
c1ccc2c(N3CCCCCC3)nc(CN3CCCCC3c3nccs3)nc2c1 (stereo not drawn) | · | · | ? | -12%
CCc1ccc(S(=O)(=O)Nc2ccc(O)c3c(=O)cc(-c4ccccc4Cl)oc23)cc1 | -51% | 6% | -9% | -30%
C#CCn1c(O)c(N=NC(=O)C(O)c2ccccc2)c2ccccc21 (stereo not drawn) | -55% | -5% | 13µM* | ?
CS(=O)(=O)c1ccc(-c2cccc3c2OC(CNC(=O)c2cc(C4CC4)[nH]n2)C3)cc1 (stereo not drawn) | · | · | -8% | 2%
CC1=C(C(=O)O)N2C(=O)C(NC(=O)c3ccccc3Cl)C2SC1 (stereo not drawn) | -31% | 71µM* | i | -3%
CCOc1ccccc1CN1CCCC(c2nc(C)ncc2-c2ccc(F)cc2)C1 (stereo not drawn) | · | · | -20% | -6%
CN(c1ccccc1)S(=O)(=O)c1cccc(NC(=O)c2ccc(=O)[nH]c2)c1 | -27% | -5% | · | ·
O=C(N/N=C/c1ccco1)c1cccc(N2CCCC2=O)c1 | -19% | -3% | -10% | -1%
CCOC(=O)CNC(=O)N1CCN(c2nnc(C)c3c(C)n(-c4ccc(Cl)cc4)nc23)CC1 | · | -9% | -7% | -2%

Screens as filed in PubChem BioAssay.
